# Experimental data: the supplement of paper PMC9446081
# In all, about 39,000 compounds went through this assay and about 220 (0.56%) showed activity. What follows is part of a selection rich in actives, with near analogues and random picks from the rest.
# Test system: Escherichia coli K-12 BW25113
# Assay: relative growth (OD600 normalised to plate interquartile mean) (fraction); higher = less growth inhibition, active = 0.2 or less
# Conditions: 50 µM; LB; incubation time: overnight (16-24 h)
# 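Note: Wild-type cells incubated without shaking, value is the mean of two biological replicates.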
row,SMILES,relative growth
1,CC1OC(OC2CCC3(C=O)C4CCC5(C)C(C6=CC(=O)OC6)CCC5(O)C4CCC3(O)C2)C(O)C(O)C1O (centres undefined),1.15 (inactive)
2,Oc1cc(Cl)ccc1Oc1ccc(Cl)cc1Cl,0.0446 (active)
3,CNC(=O)Oc1cccc2ccccc12,1.05 (inactive)
4,CC(C)(O)/C=C/C(=O)[C@](C)(O)[C@H]1[C@H](O)C[C@@]2(C)[C@H]3CC=C4[C@@H](CC(=O)C(=O)C4(C)C)[C@]3(C)C(=O)C[C@]12C,0.979 (inactive)
5,CC(C)=CCCC1(C)C=Cc2c(O)c3c(c(CC=C(C)C)c2O1)OC12C(=CC4CC1C(C)(C)OC2(CC=C(C)C(=O)O)C4=O)C3=O (centres undefined),1.01 (inactive)
6,CNC1C(O)C(OC2C(N)CC(N)C(OC3OC(C(C)O)C(O)C(O)C3N)C2O)OCC1(C)O (centres undefined),0.0438 (active)
7,COc1cc2c(cc1OC)C13CCN4CC5=CCOC6CC(=O)N2C1C6C5CC43 (centres undefined),1.05 (inactive)
8,CNc1ccc2oc(C[C@H]3O[C@@]4(CC[C@H]3C)O[C@H]([C@H](C)C(=O)c3ccc[nH]3)[C@H](C)C[C@H]4C)nc2c1C(=O)O,0.962 (inactive)
9,C[C@@H](N)Cc1ccc(O)cc1,0.992 (inactive)
10,CCC(=O)CCCCC[C@@H]1NC(=O)[C@H]2CCCCN2C(=O)[C@H]([C@H](C)CC)NC(=O)[C@H](Cc2cn(OC)c3ccccc23)NC1=O,1 (inactive)
11,Cc1nn[nH]n1,0.979 (inactive)
12,CCCCOC(=O)c1ccccc1C(=O)OCCCC,1.11 (inactive)
13,Cn1ncnc2c(=O)n(C)c(=O)nc1-2,0.0341 (active)
14,CCn1nc(-c2cccnc2)nc2c(=O)n(C)c(=O)nc1-2,0.846 (inactive)
15,O=C1C=C2C(=CCO[C@@H]2O)O1,1 (inactive)
16,CC(=O)OC1CC(OC2C(O)CC(OC3C(O)CC(OC4CCC5(C)C(CCC6C5CC(O)C5(C)C(C7=CC(=O)OC7)CCC65O)C4)OC3C)OC2C)OC(C)C1OC1OC(CO)C(O)C(O)C1O (centres undefined),0.995 (inactive)
17,CN1CC(=O)N(c2cccnc2)C[C@]12CCNC2,0.998 (inactive)
18,Cc1cc(O)c2c(=O)c3c(O)cc(O)c4c5c(O)cc(O)c6c(=O)c7c(O)cc(C)c8c1c2c(c34)c(c78)c65,1.61 (inactive)
19,C[C@@]12C(=O)OC(=O)[C@]1(C)[C@H]1CC[C@@H]2O1,0.933 (inactive)
20,CCn1cnc2c(Nc3cccc(Cl)c3)nc(N[C@@H]3CCCC[C@@H]3N)nc21,0.943 (inactive)
21,CN1C(=O)[C@]23CC4=CC=C[C@H](O)[C@H]4N2C(=O)[C@@]1(CO)SS3,0.0665 (active)
22,NNc1ccn([C@H]2O[C@@H](CO)[C@@H](O)[C@@H]2O)c(=O)n1,0.394 (inactive)
23,CC12CCC3c4ccc(OC(=O)N(CCCl)CCCl)cc4CCC3C1CCC2O (centres undefined),0.992 (inactive)
24,CN(C)[C@@H]1C(=O)C(C(N)=O)=C(O)[C@@]2(O)C(O)=C3C(=O)c4c(O)cccc4[C@](C)(O)[C@H]3C[C@@H]12,0.0416 (active)
25,C[C@@H]1O[C@@H](O[C@H]2CC[C@]3(C=O)[C@H]4CC[C@]5(C)[C@@H](C6=CC(=O)OC6)CC[C@]5(O)[C@@H]4CC[C@]3(O)C2)[C@H](O)[C@H](O)[C@H]1O,1 (inactive)

row,SMILES,relative growth
1,C[C@@H]1O[C@@H](O[C@@H]2C[C@@H](O)[C@]3(CO)[C@H]4[C@H](O)C[C@]5(C)[C@@H](C6=CC(=O)OC6)CC[C@]5(O)[C@@H]4CC[C@]3(O)C2)[C@H](O)[C@H](O)[C@H]1O,0.995 (inactive)
2,NCCc1cccc2ccccc12,1 (inactive)
3,CC1=C[C@H]2O[C@@H]3[C@H](O)[C@@H](O[C@H]4O[C@H](CO)[C@@H](O)[C@H](O)[C@H]4O)[C@](C)([C@@]2(CO)CC1)[C@]31CO1,0.947 (inactive)
4,O=C1N[C@@H]2C(=C[C@H](O)[C@@H](O)[C@H]2O)c2cc3c(c(O)c21)OCO3,0.913 (inactive)
5,CC1(C)C(=O)C=CC2(C)C1=C(O)C(=O)C1(C)C2CCC2(C)C(c3ccoc3)CC3OC321 (centres undefined),1.07 (inactive)
6,C[C@@]1(C(=O)O)[C@H]2CC[C@@H](O2)[C@@]1(C)C(=O)O,0.979 (inactive)
7,COP(=S)(OC)Oc1ccc(Sc2ccc(OP(=S)(OC)OC)cc2)cc1,0.986 (inactive)
8,CC1=C(O)C(=O)C=C2C1=CC=C1C2(C)CCC2(C)C3CC(C)(C(=O)O)CCC3(C)CCC12C (centres undefined),1.02 (inactive)
9,CCCCCCCCCC(=O)O[C@@H]1[C@@H](C)[C@]2(O)[C@@H](C=C(CO)C[C@]3(O)C(=O)C(C)=C[C@@H]23)[C@@H]2C(C)(C)[C@@]12OC(=O)CCCCCCCCC,1.03 (inactive)
10,C[CH2][Hg][S]c1ccccc1C(=O)[O-].[Na+],0.0484 (active)
11,CO[C@H]1[C@@H](O)C[C@@H](O[C@H]2[C@@H](O)C[C@@H](O[C@H]3[C@@H](O)C[C@@H](O[C@H]4CC[C@@]5(C)[C@@H](CC[C@H]6[C@@H]5C[C@@H](O)[C@@]5(C)[C@H](C7=CC(=O)OC7)CC[C@@]65O)C4)O[C@@H]3C)O[C@@H]2C)O[C@@H]1C,1 (inactive)
12,Nc1ccc(Cl)cc1Cl,1.02 (inactive)
13,O=C1[O][SbH]23[O]C(=O)[C@H]([O]2)[C@H]2[O][SbH]4([O]C(=O)[C@H]([O]4)[C@H]1[O]3)[O]C2=O,0.313 (inactive)
14,CCCCCCCCCCCCCCCC[N+](C)(C)C.[Br-],0.0522 (active)
15,CC1OC(OC2C=C3CCC4C(CCC5(C)C(c6ccc(=O)oc6)CCC45O)C3(C)CC2)C(O)C(O)C1O (centres undefined),0.977 (inactive)
16,COc1c(C[C@@H](C)O)c2c3c(C[C@@H](C)O)c(OC)c(=O)c4c(O)cc5c(c6c(cc(O)c(c1=O)c62)OCO5)c43,1.08 (inactive)
17,CCCN1CC(CSC)CC2c3cccc4[nH]cc(c34)CC21.CS(=O)(=O)O (centres undefined),1.15 (inactive)
18,O=[N+]([O-])c1ccc(N(CCO)CCO)c2c1no[n+]2[O-],0.0367 (active)
19,NCC(=O)c1ccccc1,1 (inactive)
20,CN1[C@@H]2CC[C@H]1C[C@H](O)C2,1 (inactive)
21,COP(=S)(OC)Oc1cc(Cl)c(Cl)cc1Cl,0.0496 (active)
22,C[C@]12C(=O)OC(=O)[C@]1(C)[C@H]1CC[C@H]2O1,0.97 (inactive)
23,CN[C@@H]1[C@@H](O)[C@@H](O[C@@H]2[C@H](O)[C@@H](O[C@H]3O[C@H]([C@@H](C)O)[C@@H](O)[C@H](O)[C@H]3N)[C@H](N)C[C@@H]2N)OC[C@]1(C)O,0.484 (inactive)
24,CN(C)C(=O)[C@]1(Cc2ccccc2CN=[N+]=[N-])N=C(c2ccc(OCCCO)cc2)O[C@@H]1c1ccccc1N=[N+]=[N-],1.02 (inactive)
